Among the data in PubChem BioAssay are composite z-score, composite Z-score and z-score values, retold here.

One assay addresses Albumin (Bos taurus) (UniProt P02769). Put plainly: bovine serum albumin binders on microarray, profiling panel, artefact control for SMM control protein annotation, biochemical, small-molecule microarray, Alexa647 label, 635/667 nm fluorescence (AID 1118).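 Further: score merges 667 nm emission intensity and signal-to-noise per printed compound spot.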 As to conditions: BSA-A647 binding, fluorescence 635 nm, higher = more signal.
Assay [1] in a line: small-molecule microarray binders of probe aXIP, primary screen, biochemical, NeuroSMM set, 635/667 nm fluorescence (AID 1119).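 Further: probe is the protein aXip251-270 applied at 1 µg/mL to compound-printed slides; binding of probe to printed compounds measured as 667 nm fluorescence plus signal to noise.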 The conditions noted are these: higher = more signal, called active from +8 up or from −8 down.
Assay [2] is described as follows: small-molecule binders of probe aNOTCH3, primary screen, biochemical, small-molecule microarray, 635/667 nm fluorescence (AID 1120).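 Further: probe is a biotin-tagged antibody raised against NOTCH3 rather than NOTCH3 protein; score merges spot fluorescence near 667 nm with spot signal to noise.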 As to conditions: higher = more signal.
The nature of assay [3]: small-molecule binders of probe aNOTCH2, primary screen, biochemical, small-molecule microarray, 635/667 nm fluorescence (AID 1121).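 Further: score merges feature fluorescence read at 667 nm with its signal to noise.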 As to conditions: higher = more signal.
The target of assay [4] is Carbonic anhydrase 2 (Homo sapiens) (UniProt P00918). Briefly: CAII small-molecule binders, profiling panel, biochemical, small-molecule microarray, Alexa647-labelled CAII (AID 1122). The conditions noted are these: CAII-A647 binding fluorescence, higher = more signal.
Assay [5] in a line: COS7 lysate on small-molecule microarray, probe aHis, 635 nm (AID 1123).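 Further: z-score combines 667nm fluorescence intensity with signal-to-noise per printed compound spot.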 The conditions noted are these: COS7 cell lysate, fluorescence, higher = more signal.
Assay [6] in a line: compound binding in COS7 lysate, probe aLAP1, primary screen, cell lysate, small-molecule microarray (AID 1124).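 Further: lysate comes from COS7 cells expressing LAP1 and is applied at 0.3 µg/mL; score merges spot fluorescence near 667 nm with signal-to-noise over triplicate slides.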 As to conditions: probe aLAP1, fluorescence, higher = more signal.
A further assay has as its system Sam68 (KHDRBS1). Briefly: Sam68 small-molecule binders, primary screen, biochemical, small-molecule microarray, 635 nm fluorescence (AID 1125).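 Further: score merges 667 nm channel intensity with signal to noise over triplicate slides.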 As to conditions: small-molecule microarray binding, higher = more signal.
The test system of assay [7] is Chordin-like protein 2 (CHRDL2). Briefly: CHRDL2 small-molecule binders, primary screen, biochemical, small-molecule microarray, 635 nm fluorescence (AID 1126).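 Further: printed compound slides probed with Chrdl2 protein at 4 µg/mL for 1 h at 4 C; score merges 667 nm emission intensity with signal to noise over three replicate slides.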 As to conditions: small-molecule microarray binding, fluorescence 635 nm; higher = more signal.
Assay [8] addresses Concanavalin-A (Canavalia ensiformis) (UniProt P02866). Briefly: ConA small-molecule binders, primary screen, artefact control for SMM control protein annotation, biochemical, small-molecule microarray, Alexa647 label, 635 nm (AID 1127).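 Further: z combines 667 nm emission intensity with signal-to-noise across three replicate slides.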 The conditions noted are these: ConA-A647 binding fluorescence, higher = more signal.
Assay [9] is described as follows: anti-His antibody binders, primary screen, artefact control for SMM control protein annotation, biochemical, small-molecule microarray, 635 nm fluorescence (AID 1128).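 Further: score merges feature fluorescence with signal-to-noise for each printed compound spot.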 The conditions noted are these: anti-His Alexa647 antibody binding, higher = more signal.
Assay [10] has as its system Human papillomavirus type 1a E7 protein (residues 1-88). Put plainly: HPV1a E7 small-molecule binders, primary screen, biochemical, small-molecule microarray, residues 1-88, 635 nm (AID 1129). As to conditions: small-molecule microarray binding, fluorescence 635 nm; higher = more signal.
Assay [11] addresses Focal adhesion kinase 1 (Homo sapiens) (UniProt Q05397). Put plainly: small-molecule microarray binders of FAK, primary screen, biochemical, 635/667 nm fluorescence, BSA, DTT (AID 1130).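 Further: composite of spot emission at 667 nm and signal to noise over triplicate slides.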 The conditions noted are these: PTK2 binding, 635 nm fluorescence, higher = more signal.
The test system of assay [12] is Fibrinogen (Alexa647-labelled). Put plainly: fibrinogen binders on compound microarrays, profiling panel, artefact control for SMM control-protein annotation, biochemical, small-molecule microarray, 635/667 nm fluorescence (AID 1131).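 Further: z-score merges 667 nm fluorescence with per-spot signal-to-noise over triplicate slides.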 The conditions noted are these: fibrinogen-A647 binding fluorescence, higher = more signal.
The target in assay [13] is Follistatin (Homo sapiens) (UniProt P19883). Briefly: follistatin binders on small-molecule microarrays, primary screen, biochemical, small-molecule microarray, 635/667 nm fluorescence (AID 1132). As to conditions: FST binding, 635 nm fluorescence, higher = more signal.
Sequence of Follistatin (Homo sapiens) (P19883 whole entry, looked up): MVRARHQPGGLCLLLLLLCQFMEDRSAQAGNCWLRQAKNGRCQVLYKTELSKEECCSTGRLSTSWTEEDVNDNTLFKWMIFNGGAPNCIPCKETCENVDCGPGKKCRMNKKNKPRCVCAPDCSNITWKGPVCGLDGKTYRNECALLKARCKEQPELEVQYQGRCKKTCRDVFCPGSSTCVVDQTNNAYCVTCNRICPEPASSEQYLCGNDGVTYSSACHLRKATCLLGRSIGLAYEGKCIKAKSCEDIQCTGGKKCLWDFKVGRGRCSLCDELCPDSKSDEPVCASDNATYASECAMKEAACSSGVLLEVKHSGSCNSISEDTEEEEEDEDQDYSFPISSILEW
The target in assay [14] is Fibroblast growth factor 2 (Homo sapiens) (UniProt P09038). Briefly: FGF2 binders on small-molecule microarrays, primary screen, biochemical, small-molecule microarray, 635/667 nm fluorescence (AID 1133). As to conditions: small-molecule microarray binding, FGF2, fluorescence 635/667; higher = more signal.
Sequence of Fibroblast growth factor 2 (Homo sapiens) (P09038 whole entry, looked up): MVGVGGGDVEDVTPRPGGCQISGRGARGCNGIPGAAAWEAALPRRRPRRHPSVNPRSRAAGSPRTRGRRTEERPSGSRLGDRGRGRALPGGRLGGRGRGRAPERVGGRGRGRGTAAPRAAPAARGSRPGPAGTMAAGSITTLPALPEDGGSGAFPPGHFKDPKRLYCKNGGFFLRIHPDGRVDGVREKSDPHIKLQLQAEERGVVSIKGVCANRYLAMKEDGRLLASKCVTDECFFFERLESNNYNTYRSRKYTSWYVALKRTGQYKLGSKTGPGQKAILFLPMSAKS
The nature of assay [15]: mitochondrial membrane potential change in A549 cells, profiling panel, cell-based, JC-1 fluorescence, basal, 24 h, 100 nL (AID 1138).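 Further: A549 lung adenocarcinoma cells under basal conditions with no added stimulus; test concentration not given here.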 As to conditions: higher = more signal.
The subject of a further assay is Lefty1. Put plainly: Lefty1 binders on small-molecule microarrays, primary screen, biochemical, small-molecule microarray, 635/667 nm fluorescence (AID 1139). The conditions noted are these: small-molecule microarray binding, fluorescence 635/667; higher = more signal.
Assay [16] concerns wheat germ agglutinin (Triticum aestivum), Alexa647-labelled. Put plainly: wheat germ agglutinin binders on compound microarrays, profiling panel, artefact control for SMM control-protein annotation, biochemical, small-molecule microarray, 635/667 nm fluorescence (AID 1140).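 Further: score merges 667 nm feature emission with signal to noise over triplicate slides.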 As to conditions: WGA-A647 binding, 635 nm fluorescence, higher = more signal.
Assay [17] deals with Luciferin 4-monooxygenase (Photinus pyralis) (UniProt P08659). Briefly: firefly luciferase enzyme inhibitors, primary screen, biochemical, luminescence, purified enzyme, 2006 set (AID 1141).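 Further: cell-free assay with purified firefly luciferase at 100 ng per well in PBS; test concentration not given here.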 The conditions noted are these: SteadyGlo luminescence, 30 min, higher = more signal, called active from +8 up or from −8 down.
Sequence of Luciferin 4-monooxygenase (Photinus pyralis) (P08659 whole entry, looked up): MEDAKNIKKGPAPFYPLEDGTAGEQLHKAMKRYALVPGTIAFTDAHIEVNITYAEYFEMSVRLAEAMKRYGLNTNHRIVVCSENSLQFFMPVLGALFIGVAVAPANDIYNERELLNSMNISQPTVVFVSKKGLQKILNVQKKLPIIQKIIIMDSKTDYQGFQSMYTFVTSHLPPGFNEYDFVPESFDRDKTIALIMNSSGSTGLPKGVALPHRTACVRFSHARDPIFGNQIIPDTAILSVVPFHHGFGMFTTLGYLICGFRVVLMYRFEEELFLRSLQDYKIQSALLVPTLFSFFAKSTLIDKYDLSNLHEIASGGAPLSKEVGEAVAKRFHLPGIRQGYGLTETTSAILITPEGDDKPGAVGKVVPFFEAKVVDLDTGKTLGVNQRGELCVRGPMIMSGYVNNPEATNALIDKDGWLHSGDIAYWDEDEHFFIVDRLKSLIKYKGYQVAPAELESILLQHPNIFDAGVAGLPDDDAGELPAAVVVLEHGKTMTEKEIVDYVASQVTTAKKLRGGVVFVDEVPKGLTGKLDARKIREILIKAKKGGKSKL

Active and inactive are the calls of the source.

Sequence of Focal adhesion kinase 1 (Homo sapiens) (Q05397 whole entry, looked up): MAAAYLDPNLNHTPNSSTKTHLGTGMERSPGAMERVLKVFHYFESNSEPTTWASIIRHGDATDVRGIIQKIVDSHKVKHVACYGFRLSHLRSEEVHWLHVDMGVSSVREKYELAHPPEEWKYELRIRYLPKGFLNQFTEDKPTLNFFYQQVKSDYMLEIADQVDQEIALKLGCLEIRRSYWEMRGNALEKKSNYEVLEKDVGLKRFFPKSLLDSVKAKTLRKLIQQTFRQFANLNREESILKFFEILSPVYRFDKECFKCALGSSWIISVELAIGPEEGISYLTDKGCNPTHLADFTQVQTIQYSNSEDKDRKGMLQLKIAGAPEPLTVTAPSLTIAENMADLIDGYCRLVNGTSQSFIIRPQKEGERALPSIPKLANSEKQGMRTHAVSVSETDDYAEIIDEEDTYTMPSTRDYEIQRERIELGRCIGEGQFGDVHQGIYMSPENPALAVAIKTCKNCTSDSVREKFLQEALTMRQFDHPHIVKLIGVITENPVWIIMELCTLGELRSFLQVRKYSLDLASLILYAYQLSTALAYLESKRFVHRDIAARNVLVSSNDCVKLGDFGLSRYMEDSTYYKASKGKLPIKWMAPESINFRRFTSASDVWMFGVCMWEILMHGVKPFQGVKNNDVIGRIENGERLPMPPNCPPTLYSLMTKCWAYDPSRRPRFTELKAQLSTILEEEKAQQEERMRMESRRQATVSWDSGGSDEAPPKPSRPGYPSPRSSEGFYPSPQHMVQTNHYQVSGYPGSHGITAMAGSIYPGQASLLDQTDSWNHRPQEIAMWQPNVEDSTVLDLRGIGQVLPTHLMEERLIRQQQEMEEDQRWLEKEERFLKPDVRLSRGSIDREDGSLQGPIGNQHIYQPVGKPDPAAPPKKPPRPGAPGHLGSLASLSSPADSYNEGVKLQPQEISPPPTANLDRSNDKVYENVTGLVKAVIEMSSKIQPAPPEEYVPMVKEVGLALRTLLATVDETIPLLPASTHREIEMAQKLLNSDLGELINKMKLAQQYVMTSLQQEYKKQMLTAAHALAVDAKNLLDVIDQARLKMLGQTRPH
Sequence of Albumin (Bos taurus) (P02769 whole entry, looked up): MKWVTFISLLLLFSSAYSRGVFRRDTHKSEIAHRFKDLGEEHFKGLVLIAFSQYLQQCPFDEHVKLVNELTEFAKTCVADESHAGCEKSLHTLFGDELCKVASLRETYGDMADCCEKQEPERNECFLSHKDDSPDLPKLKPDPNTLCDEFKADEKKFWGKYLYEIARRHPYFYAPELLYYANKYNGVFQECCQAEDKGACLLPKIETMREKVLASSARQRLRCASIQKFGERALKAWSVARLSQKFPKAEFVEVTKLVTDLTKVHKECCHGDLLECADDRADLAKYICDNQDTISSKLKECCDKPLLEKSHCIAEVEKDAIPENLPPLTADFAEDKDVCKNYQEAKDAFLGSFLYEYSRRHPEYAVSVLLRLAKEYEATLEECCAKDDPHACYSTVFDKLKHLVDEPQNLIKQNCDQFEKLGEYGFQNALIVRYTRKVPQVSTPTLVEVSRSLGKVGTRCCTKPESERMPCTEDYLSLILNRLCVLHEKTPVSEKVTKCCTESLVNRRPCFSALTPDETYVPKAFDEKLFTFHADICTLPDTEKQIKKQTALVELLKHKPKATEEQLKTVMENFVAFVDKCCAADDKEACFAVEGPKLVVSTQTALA
Sequence of Concanavalin-A (Canavalia ensiformis) (P02866 whole entry, looked up): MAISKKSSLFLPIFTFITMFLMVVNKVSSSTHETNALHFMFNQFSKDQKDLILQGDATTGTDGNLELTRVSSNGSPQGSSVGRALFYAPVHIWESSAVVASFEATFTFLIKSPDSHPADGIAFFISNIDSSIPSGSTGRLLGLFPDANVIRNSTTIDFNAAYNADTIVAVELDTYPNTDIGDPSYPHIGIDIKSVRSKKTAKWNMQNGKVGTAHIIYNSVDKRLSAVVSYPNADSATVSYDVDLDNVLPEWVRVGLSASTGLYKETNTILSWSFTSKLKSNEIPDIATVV

With `NCCCCCNC(=O)[C@@H]1C[C@@H]2C(=O)NCC(=O)N2[C@@H]1c1cccc(OCCO)c1`, the composite z-score with Albumin (Bos taurus) is 0.411; in assay [2], 0.154; in assay [3], -0.0366; in [4], 0.443; in assay [5], 0.506; in [6], 0.954. For the same compound, the composite z-score in the assay with Sam68 (KHDRBS1) turned out to be 1.32; in assay [7], 0.788; in [8], 1.17; in [9] it was 2.23; in assay [10], 1.16; in assay [11], 0.551. Also, the composite z-score worked out at 0.47 in assay [12]; 1.45 in assay [13]; 1.17 in assay [14]; 1.55 in the assay on Lefty1; 0.951 in assay [16]. Further, the composite Z-score in [1] was 0.401 (inactive). For the same compound, the z-score in [15] is -0.552; in [17] it was -0.637 (inactive).
Take `COc1ccc([Si](C)(C)[C@@H]2[C@@H](CC(=O)N3Cc4ccccc4C[C@H]3CO)O[C@]3(C(=O)N(Cc4cccc(N5C(=O)c6cccc7cccc5c67)c4)c4ccccc43)[C@H]2C)cc1`: the composite z-score with Albumin (Bos taurus) was -0.566; in assay [2] it was 0.143; in assay [3], -0.0928; in assay [4], 0.598; in assay [5], 1.26; in assay [6] it was -0.235. The composite z-score was 0.817 in the assay on Sam68 (KHDRBS1); 1.27 in assay [7]; 1.12 in assay [8]; 0.846 in assay [9]; 0.956 in assay [10]; 0.434 in [11]. Further, the composite z-score in assay [12] came to 0.883; in assay [13], 1.35; in [14], 1.62; with Lefty1, 0.937; in assay [16], 0.423. In addition, the composite Z-score in assay [1] was -0.0894 (inactive). Further, the results for the z-score in assay [15] and in assay [17] were 0.129 and -0.347 (inactive), respectively.
On to `CC(CO)N1C(=O)[C@@H]2[C@H]3C(=O)OCC=C[C@H]3OC23C=CCN(C(C)(C)C)C(=O)[C@@H]13` (stereo not given in full), for which the composite z-score in the assay with Albumin (Bos taurus) was -0.0964; in [2], -0.242; in assay [3] it was -0.125; in assay [4], 0.852; in [5], -0.856; in [6] it was -0.604. In addition, the composite z-score with Sam68 (KHDRBS1) was -1.05; in assay [7] it was -0.508; in assay [8], 0.251; in assay [9], -1.15; in [10] it was -0.833; in [11] it was -0.367. Further, the composite z-score was -0.591 in assay [12]; -0.187 in assay [13]; -0.0701 in [14]; -0.114 with Lefty1; -0.104 in assay [16]. For the same compound, the composite Z-score in assay [1] was 1.03 (inactive). Further, the z-score in [15] is -0.28; in [17] it was -0.069 (inactive).
Regarding `COC(=O)[C@@]1(Cc2ccc(OC)cc2)[C@H]2c3cc(C(=O)N4CCCC4)n(Cc4c(-c5ccccc5)noc4C)c3C[C@H]2CN1C(=O)c1ccccc1`, the composite z-score with Albumin (Bos taurus) came to 0.634; in assay [2] it was 0.576; in assay [3] it was 0.251; in [4], 0.446; in assay [5], 3.24; in assay [6], 0.214. For the same compound, the composite z-score is 1.35 in the assay with Sam68 (KHDRBS1); -0.748 in [7]; 0.978 in assay [8]; 1.45 in [9]; 1.27 in [10]; 0.372 in assay [11]. For the same compound, the composite z-score in assay [12] was 0.695; in assay [13], 0.699; in assay [14] it was -0.298; in the assay with Lefty1 it was 0.0669; in assay [16], 0.539. In assay [1], the composite Z-score was 0.216 (inactive). For the same compound, the z-score was -0.608 in assay [15] and 2.05 (inactive) in [17].
In the case of `COC(=O)[C@@]1(Cc2ccc(OC)cc2)[C@H]2c3cc(C(=O)N4CCCC4)n(Cc4cccc5ccccc45)c3C[C@H]2CN1C(=O)c1ccccc1`, the composite z-score came out at 1.02 in the assay with Albumin (Bos taurus); 0.137 in assay [2]; 0.377 in [3]; 0.757 in [4]; 2.55 in [5]; 0.592 in assay [6]. In addition, the composite z-score in the assay on Sam68 (KHDRBS1) was 0.462; in [7], -0.133; in assay [8], 0.686; in [9], 1.57; in assay [10] it was 1.2; in assay [11] it was 0.164. Besides, the composite z-score is 0.704 in [12]; 0.36 in assay [13]; -0.247 in assay [14]; -0.245 with Lefty1; 0.396 in [16]. Moreover, the composite Z-score in assay [1] is -0.115 (inactive). The z-score in [15] was 1.07; in assay [17], 1.31 (inactive).
